According to PubChem BioAssay (NCI):
The panel holds about 83,000 compounds, 20% with a hit somewhere; the sample as a whole holds those more often.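 48-hour exposure, single concentration, 96-well plates; percent growth endpoint where 0 means no net growth. Active: below 10.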 Values without a mark were called inactive. Active and inactive are the calls of the source.

Test system: NCI-H460 lung
Assay: NCI-60 one-dose screen, 48 h (100 = growth as untreated, 0 = no growth, -100 = all killed)
Conditions: 10 µM unless noted

Point of comparison: `O=C(Nc1ccc(-c2ccc3c(c2)NC(=O)/C3=C\c2ccc[nH]2)cc1)NC1CC1`, growth 59.8%. Against it:
- O=C(NCCNc1nccc(-c2c(-c3cccc(F)c3)nc3sccn23)n1)c1ccc(Cl)cc1 — lower, 35.8%
- N#CC1=C(/N=C/c2ccccc2)Oc2c(ccc3ccccc23)C1c1ccc([N+](=O)[O-])cc1 (centres undefined) — higher, 95.2%
- Brc1ccc(Nc2csc(-c3ccccn3)n2)cc1 — higher, 96.7%
- CC(=O)N1c2ccccc2NC2=C(C(=O)NC2(C)C)C1c1ccco1 (centres undefined) — higher, 98.4%
- CCOC(=O)CSc1nc2ccccc2c(=O)n1Cc1ccc(S(N)(=O)=O)cc1 — higher, 101%
- CCCCOc1ccc(/C(C)=N/Nc2cc(C)nc3ccc(Br)cc23)cc1 — lower, 14.2%
- O=C(c1ccccc1)N1N=C(c2ccc(-n3ccc(C(F)(F)F)n3)c(F)c2)CC1c1ccc[nH]1 (centres undefined) — higher, 102%
- O=c1ccc(-c2nc(N3CCOCC3)c3ccccc3n2)c[nH]1 — higher, 103%
- COc1cc(/C=C\C(=O)O)ccc1OCc1ccccc1 — higher, 105%
- COc1ccc(C(C)=O)c(OC)c1 — higher, 115%
- NC1=NN=C(N)C1=Cc1cc2ccccc2n2nnnc12 — higher, 105%
- C=C1C(=O)O[C@H]2[C@H]1CC/C(CNC(=O)/C=C/c1cccc(OC)c1)=C\CC[C@@]1(C)O[C@@H]21 — higher, 76%
- CNC(=O)c1cc(Cn2nc(C)c(NC(=O)Nc3ccc(Cl)c(C(F)(F)F)c3)c2C)ccn1 — higher, 100%
- Cc1ccc(/C=N/NC(=O)CSc2nc3ccccc3c(=O)n2Cc2ccc(S(N)(=O)=O)cc2)cc1 — higher, 98.5%
- O=S(=O)(NCCCNc1nccc(-c2c(-c3cccc(O)c3)nc3occn23)n1)c1ccc(Cl)cc1 — higher, 92.5%
- NC(=NCCCOc1ccc(F)cc1)Nc1ccc(I)cc1 — higher, 81.8%
- Oc1ccc(C(c2ccc(O)cc2)c2ccc(Br)cn2)cc1 — higher, 107%

In the case of `O=C(CCN1CCCC1)Nc1ccc2c(NCCCc3ccccc3)c3ccccc3nc2c1`, the growth is reported as -72.2% (active).
With `COc1cc(/C(C)=C(\c2ccc(Cl)cc2)c2ccc(OCCN3CCCC3)cc2)ccc1F` the growth was 6.04% (active).
For `COc1cc2c(c(O)c1Cl)C(=O)c1c(O)cc(C[C@H](C)O)cc1[C@H]2[C@H]1c2cc(C[C@H](C)O)cc(O)c2C(=O)c2c1cc(OC)c(Cl)c2O`, the growth was -0.266% (active).
With `O=C(Cc1ccc(/C=C/C(=O)c2ncc[nH]2)cc1)Nc1ccc(Cl)cc1` the growth was -35.5% (active).
`CCCOC(=O)N[C@H]1CCc2c(Cl)c(OC)c(OC)c(OC)c2-c2ccc(SC)c(=O)cc21` was tested, and the growth was 1.99% (active).
For `COc1cc2c(=O)n(CCN(C)C)c3c4cc5c(cc4ccc3c2cc1OC)OCO5`, the growth was -31.6% (active).
For `C=CC(=O)N[C@@H](/C=C/C(=O)OCC)Cc1ccc(-c2cc(Cl)cc(Cl)c2)cc1`, the growth was 9.25% (active).
With `Cc1cc2nc3c4cccc(O)c4n(CCN(C)C)c3nc2cc1C` the growth was 9.09% (active).

Test system: HOP-92 NSCLC
Assay: as above
Conditions: 10 µM unless noted

Point of comparison: `O=C(CCN1CCCC1)Nc1ccc2c(NCCCc3ccccc3)c3ccccc3nc2c1`, growth 21.5%. Against it:
- COc1cc(C=O)ccc1OC1OC(COC(C)=O)C(OC(C)=O)C(OC(C)=O)C1OC(C)=O (centres undefined) — higher, 88.7%
- CC1=CCC(OC(=O)C(C)(O)CCC(O)(C(=O)OC2(C)C=CC(O)(C(C)C)CC2)C(C)C)(C(C)C)CC1 (centres undefined) — higher, 109%
- CC(=O)Nc1cccc(-c2ccc3c(c2)NC(=O)/C3=C\c2ccc[nH]2)c1 — higher, 80.8%
- CC(C)(C)c1ccc(NS(=O)(=O)c2ccc3nc(NC(=O)c4cnccn4)[nH]c3c2)cc1 — higher, 36.7%
- CC(C)(C)c1cc(/C=N/NC(=O)c2ccccc2NC(=O)c2cccs2)c(O)c(C(C)(C)C)c1 — higher, 75.4%
- C#CCNC(=O)[C@H](Cc1ccccc1)NC(=O)[C@]12CC[C@@H](C(=C)C)[C@@H]1[C@H]1CC[C@@H]3[C@@]4(C)CCC(=O)C(C)(C)[C@@H]4CC[C@@]3(C)[C@]1(C)CC2 — higher, 66%
- CCCCCCNC(=O)Oc1ccc(/C(=C(\C)c2ccccc2)c2ccc(OCCCN(C)C)cc2)cc1 — higher, 83.7%
- CC(=O)Nc1ccc(-c2ccc3c(c2)NC(=O)/C3=C\c2ccc[nH]2)cc1 — higher, 130%
- CCCCOc1ccc(/C=N/Nc2cc(C)nc3ccc(Br)cc23)cc1 — higher, 68%
- COc1cc(/C(C)=C(\c2ccc(Cl)cc2)c2ccc(OCCN(C)C)cc2)ccc1F — higher, 44.6%
- O=C(/C=C/c1ccc(Cl)cc1)c1ccc(NC(=O)N2CCN(c3cc4c(cc3F)c(=O)c(C(=O)O)cn4C3CC3)CC2)cc1 — higher, 92.9%
- O=C(c1nc2ccccc2[nH]1)C1C(c2ccc(Cl)cc2)C2CC3CCCC[C@H]3N2[C@@]12C(=O)Nc1cc(Cl)ccc12 (some centres undefined) — higher, 46.3%
- O=C(NCCNc1nccc(-c2c(-c3cccc(F)c3)nc3sccn23)n1)c1ccc(Cl)cc1 — higher, 87.1%
- N#CC1=C(/N=C/c2ccccc2)Oc2c(ccc3ccccc23)C1c1ccc([N+](=O)[O-])cc1 (centres undefined) — higher, 88.5%
- Brc1ccc(Nc2csc(-c3ccccn3)n2)cc1 — higher, 102%
- COc1cc(/C(C)=C(\c2ccc(Cl)cc2)c2ccc(OCCN3CCCC3)cc2)ccc1F — higher, 52.4%
- CC(=O)N1c2ccccc2NC2=C(C(=O)NC2(C)C)C1c1ccco1 (centres undefined) — higher, 67.2%
- CCOC(=O)CSc1nc2ccccc2c(=O)n1Cc1ccc(S(N)(=O)=O)cc1 — higher, 94.6%
- CCCCOc1ccc(/C(C)=N/Nc2cc(C)nc3ccc(Br)cc23)cc1 — higher, 78.4%
- O=C(c1ccccc1)N1N=C(c2ccc(-n3ccc(C(F)(F)F)n3)c(F)c2)CC1c1ccc[nH]1 (centres undefined) — higher, 141%
- O=C(Nc1ccc(-c2ccc3c(c2)NC(=O)/C3=C\c2ccc[nH]2)cc1)NC1CC1 — higher, 125%
- O=c1ccc(-c2nc(N3CCOCC3)c3ccccc3n2)c[nH]1 — higher, 103%
- COc1cc(/C=C\C(=O)O)ccc1OCc1ccccc1 — higher, 86.1%
- COc1ccc(C(C)=O)c(OC)c1 — higher, 75.5%
- NC1=NN=C(N)C1=Cc1cc2ccccc2n2nnnc12 — higher, 87.4%
- CNC(=O)c1cc(Cn2nc(C)c(NC(=O)Nc3ccc(Cl)c(C(F)(F)F)c3)c2C)ccn1 — higher, 106%
- Cc1ccc(/C=N/NC(=O)CSc2nc3ccccc3c(=O)n2Cc2ccc(S(N)(=O)=O)cc2)cc1 — higher, 109%
- O=C(Cc1ccc(/C=C/C(=O)c2ncc[nH]2)cc1)Nc1ccc(Cl)cc1 — higher, 76%
- O=S(=O)(NCCCNc1nccc(-c2c(-c3cccc(O)c3)nc3occn23)n1)c1ccc(Cl)cc1 — higher, 96.6%
- C=CC(=O)N[C@@H](/C=C/C(=O)OCC)Cc1ccc(-c2cc(Cl)cc(Cl)c2)cc1 — lower, 14.8%
- NC(=NCCCOc1ccc(F)cc1)Nc1ccc(I)cc1 — higher, 69.8%
- Cc1cc2nc3c4cccc(O)c4n(CCN(C)C)c3nc2cc1C — higher, 55.1%

With `COc1cc2c(c(O)c1Cl)C(=O)c1c(O)cc(C[C@H](C)O)cc1[C@H]2[C@H]1c2cc(C[C@H](C)O)cc(O)c2C(=O)c2c1cc(OC)c(Cl)c2O` the growth was -24.2% (active).
With `C=C1C(=O)O[C@H]2[C@H]1CC/C(CNC(=O)/C=C/c1cccc(OC)c1)=C\CC[C@@]1(C)O[C@@H]21` the growth was -31.7% (active).
With `CCCOC(=O)N[C@H]1CCc2c(Cl)c(OC)c(OC)c(OC)c2-c2ccc(SC)c(=O)cc21` the growth was -2.58% (active).
In the case of `COc1cc2c(=O)n(CCN(C)C)c3c4cc5c(cc4ccc3c2cc1OC)OCO5`, the growth is reported as -9.74% (active).
With `Oc1ccc(C(c2ccc(O)cc2)c2ccc(Br)cn2)cc1` the growth was -0.572% (active).
